An excerpt weighted towards active compounds, which were near 10% of everything screened.
Luciferase inh = inhibitors of firefly (Photinus pyralis) luciferase. AID 1347043. Potency, µM (highest dose often 115 µM), actives largely listed as inhibitors. P08659. purified P. pyralis luciferase, luminescence, biochemical. hit rate 2.5% among 76,000; also: nearly all actives have a fitted effect of over 65% in size
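Purified 10nM P. pyralis luciferase with 10uM D-luciferin and 10uM ATP in 50mM Tris acetate pH 7.5, 10mM Mg acetate, 0.01% Tween-20, 0.05% BSA. qHTS titration; luminescence read by CCD imager.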
GPT2 inh = blocks human glutamate pyruvate transaminase 2 | Q8TD30 | Recombinant GPT2, coupled pyruvate oxidase/HRP Amplex Red fluorescence | Potency, µM (top dose mostly 57.7 µM), inactives show at the top dose activity change, negative = inhibition, hits mostly inhibitors | hit rate 0.25% among 100,000; also: nearly all actives have a fitted effect of over 60% in size
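Fluorescence read-out: pyruvate from GPT2 turnover coupled to pyruvate oxidase, HRP and Amplex Red (0.2mM ThPP, 0.2U/mL PO and HRP, 50uM Amplex final). Substrates 250uM a-KG, 2mM L-alanine; enzyme 10ng/uL; 30 min RT.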
3T3 cytotox = NIH 3T3 cell cytotoxicity; NIH 3T3 viability, CellTiter-Glo ATP luminescence, 48-72 h; Potency, µM (series often up to 96.7 µM), inactives show at the top dose activity change, negative = cytotoxicity, hits mostly inhibitors; AID 1345082; hit rate 4.3% among 94,000; also: nearly all actives have a fitted effect of over 55% in size
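First NIH 3T3 cells are plated at 400 cells/well; next compound is pinned in; then plates incubate 48 or 72 hr at 37 °C; finally CellTiter-Glo is added and luminescence read after 10 min.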
HEK293 tox = cytotoxic compounds in HEK 293 cells | AID 1345083 | Potency, µM (doses to about 115 µM), for inactives: at the top dose activity change, negative = cytotoxicity, hits mostly inhibitors | hit rate 6.6% among 94,000 | HEK 293 viability, ATP luminescence (CellTiter-Glo), 48-72 h; also: nearly all actives have a fitted effect of over 60% in size
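HEK 293 cells seeded at 250 cells/well were exposed to compound for 48 or 72 hr at 37 degree Celsius. Viability taken as ATP content by CellTiter-Glo luminescence.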
NPR1 antag = human Npr1 receptor antagonism; P16066; HEK293 hNpr1 GloSensor cGMP, ANP-stimulated luminescence; Potency, µM (series often up to 46.3 µM), for inactives: at the highest dose activity change, negative = inhibition, usual class: inhibitors; hit rate 1.6% among 76,000; AID 1347048; calls by dose curve; also: nearly all actives have a fitted effect of over 60% in size
Target sequence (P16066 whole entry, looked up): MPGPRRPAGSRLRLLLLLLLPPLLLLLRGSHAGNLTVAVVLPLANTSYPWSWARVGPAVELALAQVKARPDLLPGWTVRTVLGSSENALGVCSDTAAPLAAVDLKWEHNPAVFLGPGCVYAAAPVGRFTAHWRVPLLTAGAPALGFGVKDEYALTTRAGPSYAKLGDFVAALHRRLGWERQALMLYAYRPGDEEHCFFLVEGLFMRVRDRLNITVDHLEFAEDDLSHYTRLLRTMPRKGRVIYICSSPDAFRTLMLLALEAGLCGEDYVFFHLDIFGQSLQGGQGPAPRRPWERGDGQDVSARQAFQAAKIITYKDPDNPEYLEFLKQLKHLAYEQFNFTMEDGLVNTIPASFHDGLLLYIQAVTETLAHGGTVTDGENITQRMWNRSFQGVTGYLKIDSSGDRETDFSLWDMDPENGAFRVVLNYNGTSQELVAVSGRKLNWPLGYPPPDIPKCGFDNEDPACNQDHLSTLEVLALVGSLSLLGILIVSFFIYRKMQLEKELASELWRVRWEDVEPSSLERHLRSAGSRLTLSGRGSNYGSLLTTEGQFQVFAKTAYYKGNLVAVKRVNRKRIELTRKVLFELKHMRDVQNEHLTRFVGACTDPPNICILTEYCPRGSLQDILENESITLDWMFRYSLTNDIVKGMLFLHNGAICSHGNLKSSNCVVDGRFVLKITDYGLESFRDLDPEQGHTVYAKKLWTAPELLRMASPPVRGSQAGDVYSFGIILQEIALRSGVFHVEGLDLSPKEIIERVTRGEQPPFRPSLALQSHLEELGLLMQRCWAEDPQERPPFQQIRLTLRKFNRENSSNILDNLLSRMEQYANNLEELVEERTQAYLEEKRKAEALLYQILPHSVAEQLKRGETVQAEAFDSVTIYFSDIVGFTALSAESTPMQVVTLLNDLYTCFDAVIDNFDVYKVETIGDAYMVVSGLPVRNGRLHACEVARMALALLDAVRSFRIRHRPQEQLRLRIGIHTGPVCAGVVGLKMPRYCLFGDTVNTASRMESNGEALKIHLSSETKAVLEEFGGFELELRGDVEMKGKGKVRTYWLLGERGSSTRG
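Compound pre-incubated 30 min at room temperature on GloSensor-loaded HEK293 cells stably carrying hNpr1 and the pGS-40F cGMP biosensor. Stimulation uses hNppA at 0.1 nM final; luminescence is taken at baseline and 20 min post-agonist.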
An asterisk follows results filed as active; i = inactive; ? = inconclusive; / = not tested or not shown; [ ] = dose if it differs, or a comment. Unless noted, calls follow the shape of the dose curve; as a rule, active = well fitted curve in the direction sought with a large enough effect; inconclusive = small, poorly fitted or top-dose-only effect, or another doubt; inactive = no such curve, though single readings can be large; an effect the other way counts as inactive or inconclusive. % is scaled to controls: 0 for no effect and ±100 for the full control effect; potency is read from the fitted curve at half-maximal effect.

SMILES	Luciferase inh	GPT2 inh	3T3 cytotox	HEK293 tox	NPR1 antag
O=C(Cc1c[nH]c2ncc(-c3cccnc3)cc12)NCc1cccc(F)c1	i	-1%[88.5 µM]	25µM*	?	-23%[70.6 µM]
O=C(c1ccccc1)N1CCC2(CC1)CC(=O)N(c1ccccc1)c1ccccc1O2	i	2%	-2%	-16%	22%
O=C(c1ccc(Cn2ccnc2)o1)N1CCC2(CC1)NCCc1c2[nH]c2ccccc12	i	4%	?	?	4%
COc1cccc(CN2CCCCCCNC(=O)CC2c2ccccc2)c1OC (centres undefined)	i	i	40µM*	45µM*	1%
O=C1NC(=NC2CCCCC2)C2(CCCN(CC3CC3)C2)N1c1cccnc1 (centres undefined)	/	i	?	-28%	/
COCCCNC(=O)[C@@H]1Cc2cn(Cc3nccn3C)c3cccc(c23)[C@H](CC(C)C)N1	i	?	-41%[174 µM]	?	-3%[70.6 µM]
O=[S+]([O-])(NC1CCN(Cc2cccc(-c3cccs3)c2)CC1)c1cccc(C(F)(F)F)c1	/	-16%	8.9µM*	?	/
COc1ccc(Cn2c(=O)c(C(=O)N3CCN(C(=O)Nc4ccc(Cl)cc4)CC3)nc3cccnc32)cc1	/	i	?	?	/
O=C(Nc1ccccc1)Nc1ccc([C@H]2OCC(=O)N(Cc3ccc(F)cc3)[C@@H]2CO)cc1	i	-29%	?	40µM*	-16%
Cc1ccc(CN2CC[C@H](c3nc4ccc(C)cc4[nH]3)C2)cc1	i	i	?	?	-14%[70.6 µM]
CN(c1ccccc1)c1cc(=O)c2ccnc(-c3ccnn3C)c2o1	i	i	35µM*	?	8%[70.6 µM]
Fc1ccc(-c2ccc3ncc(Nc4ccccn4)n3n2)cc1	i	-20%[88.5 µM]	?	89µM*	-13%[70.6 µM]
O=C(c1ccccc1Cl)N1CCC2(CC1)CCN(Cc1cccs1)c1ccccc1O2	i	?	?	?	19%
c1ccc(COc2ccc(CN3CCN(C4CCNC4)CC3)cc2)cc1 (centres undefined)	?	?	45µM*	?	-27%
CN1CC2(CCN(Cc3cccs3)CC2)CC(c2ccccc2)C1=O (centres undefined)	i	i[11.5 µM]	-5%	?	-2%
O=C(NCc1ccc(F)c(F)c1)C1CCc2nnc(C3CC3)n21 (centres undefined)	/	-12%	-12%	-6%	/
Cc1ccc(Nc2ccnc(N3CCCC(C(=O)N4CCOCC4)C3)n2)cc1 (centres undefined)	/	i	?	?	/
C=CCOc1c(OC)ccc2c1CN(C1CCCC1)C(=O)CCN2CC(O)COc1ccccc1 (centres undefined)	/	/	40µM*	?	/
CNC(=O)c1nc2cccnc2n(Cc2ccccc2OC)c1=O	/	i	-9%[138 µM]	1%[172 µM]	/
COc1ccc(CN(C(=O)c2ccco2)c2ccc(CC(=O)NCc3ccccc3)cc2)cc1	i	i	35µM*	?	-17%
CN1C(=O)C2(CCN(C(=O)CC3CCCC3)CC2)c2ccccc21	i	i	i	?	-2%
Cc1cccc(-c2nc3ccc(C(=O)NCc4ccccc4Cl)cc3o2)n1	/	-10%	?	?	/
CC(C)CCN1CCCC2(C1)C(=NC1CCCC1)NC(=O)N2c1cc(F)cc(F)c1 (centres undefined)	/	i	32µM*	?	/
COc1cc(N2CCC(O)CC2)ccc1Nc1nc(Nc2ccccc2S(=O)(=O)C(C)C)c2[nH]cnc2n1	/	18µM*	/	/	/
O=C(C[C@@H]1CCNC[C@@H]1Cc1cc(-c2ccc(F)cc2)on1)NCc1ccc2c(c1)OCO2	i	?	?	?	0%
SMILES	Luciferase inh	GPT2 inh	3T3 cytotox	HEK293 tox	NPR1 antag
COc1cccc(C(=O)N2CCN(c3ccnc4ccnn34)CC2)c1	/	2%[88.5 µM]	?	?	/
CN1CCN([C@@H]2[C@H](O)[C@H](CO)O[C@@H]2CN(Cc2ccc(Cl)cc2)Cc2cccc(Cl)c2)CC1	i	0%	28µM*	?	?
CCN1C[C@H]2COc3ccccc3[C@H]2N(C(=O)c2ccc(F)cc2)CCC1=O	/	/	?	-4%	/
COc1ccc(-c2cc(N3CCCC(NC(=O)c4cccc(N(C)C)c4)C3)n[nH]2)cc1 (centres undefined)	16µM*	?	?	?	-17%
OC1(c2csc(CN3CCN(c4ccccn4)CC3)n2)CCN(Cc2ccc(F)cc2)CC1	i	1%	?	?	-2%
O=C(c1ccc2nccnc2c1)N1CCCCC1	/	i	/	/	/
COC(=O)CNC(=O)C1CCCN(Cc2cccc(-c3ccc(F)cc3F)c2)C1 (centres undefined)	/	-6%	?	-28%	/
COc1ccc(C(=O)N2CCC3(CC2)CCN(Cc2cccs2)c2ccccc2O3)cc1	i	?	?	40µM*	7%
Cc1noc(C)c1-c1cnc(Nc2ccc(F)c(Cl)c2)c2c1CCO2	14µM*	-15%[88.5 µM]	?	71µM*	?
CC#CCn1cc2c3c(cccc31)[C@H](CC(C)C)N[C@H](C(=O)NCCN1CCOCC1)C2	i	1%[88.5 µM]	100µM*	?	-10%[70.6 µM]
O=[S+]([O-])(NC1CCN(Cc2cccc(-c3ccc(F)c(F)c3)c2)CC1)c1cccc(C(F)(F)F)c1	/	-13%	14µM*	22µM*	/
C=CCOc1c(OC)ccc2c1CN(Cc1ccccc1)C(=O)CCN2CC(O)COc1ccc(OC)cc1 (centres undefined)	/	/	40µM*	?	/
Cc1ccc(CN2CC[C@H](c3nc4ccc(C(F)(F)F)cc4[nH]3)C2)cc1	i	-30%[88.5 µM]	28µM*	40µM*	?
O=C(CNC(=O)c1ccc(-c2cnc3ccccc3c2)cc1)NCc1ccc2c(c1)OCO2	/	/	-26%	50µM*	/
CC(C)C(=O)NC1CCN(C(=O)c2ccc(-c3ncccc3C#N)cc2)CC1	/	-14%	?	-18%	/
O=C(Nc1ccc2c(c1)CN(Cc1ccc(Cl)cc1)C(=O)CO2)c1ccc(F)cc1F	i	i	?	79µM*	-27%
Cc1noc(C)c1-c1cc(-c2ccc3c(c2)C(=O)NC3)cn2cncc12	i	1%[88.5 µM]	13µM*	-63%[172 µM]	0%[70.6 µM]
Cc1nn2c(c1-c1ccccc1-c1ccccc1)N(C(=O)COc1ccccc1)CCC2	i	-17%[88.5 µM]	?	?	-26%[70.6 µM]

Screening data (PubChem BioAssay)
